{
  "source": "PubChem BioAssay (EPA / NIEHS)",
  "note": "Inconclusive results are not listed. More than one record can exist for a structure, and the calls need not agree. The source made the active and inactive calls. Rule for the calls: active = hit-call score of the fitted dose curve at least 0.9, where 1 is the maximum; inconclusive = response in the unintended direction; inactive = score below 0.9.",
  "data": [
    {"target": "Glucocorticoid receptor (Homo sapiens) (UniProt P04150)", "sequence (P04150 whole entry, looked up)": "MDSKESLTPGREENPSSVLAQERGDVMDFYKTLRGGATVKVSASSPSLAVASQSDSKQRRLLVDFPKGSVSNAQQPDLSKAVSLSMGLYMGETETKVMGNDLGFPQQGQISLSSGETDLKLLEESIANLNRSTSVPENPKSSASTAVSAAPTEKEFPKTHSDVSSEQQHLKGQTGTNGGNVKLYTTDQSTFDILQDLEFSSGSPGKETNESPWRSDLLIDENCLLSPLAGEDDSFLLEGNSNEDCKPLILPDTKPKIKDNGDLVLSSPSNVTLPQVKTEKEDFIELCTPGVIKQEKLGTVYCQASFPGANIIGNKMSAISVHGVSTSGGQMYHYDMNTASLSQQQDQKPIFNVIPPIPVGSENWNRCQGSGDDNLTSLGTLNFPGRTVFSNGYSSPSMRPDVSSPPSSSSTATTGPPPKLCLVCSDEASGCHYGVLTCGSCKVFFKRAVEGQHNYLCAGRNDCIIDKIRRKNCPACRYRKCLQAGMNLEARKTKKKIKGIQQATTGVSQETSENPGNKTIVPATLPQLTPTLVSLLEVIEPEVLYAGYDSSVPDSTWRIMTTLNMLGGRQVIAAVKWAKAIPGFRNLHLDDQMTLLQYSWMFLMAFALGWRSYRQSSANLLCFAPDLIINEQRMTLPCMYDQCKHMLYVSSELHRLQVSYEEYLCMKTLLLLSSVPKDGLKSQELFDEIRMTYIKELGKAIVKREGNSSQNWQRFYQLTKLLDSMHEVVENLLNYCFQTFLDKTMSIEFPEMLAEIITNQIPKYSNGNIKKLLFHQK", "assay": "NVS_NR_hGR: NovaScreen (NVS) Nuclear Receptor Binding Assay for human Glucocorticoid Receptor (GR) (AID 2283363)", "experimental": "NVS_NR_hGR is a biochemical, single-readout assay that uses extracted gene-proteins in a cell-free assay. Measurements were taken 16 hours after chemical dosing in a 96-well plate.NVS_NR_hGR is one of one assay component(s) measured or calculated from the NVS_NR_hGR assay. It is designed to make measurements of radioligand binding, a form of binding reporter, as detected with scintillation counting signals by Filter-based radiodetection technology.Data from the assay component NVS_NR_hGR was analyzed into 1 assay endpoint. This assay endpoint, NVS_NR_hGR, was analyzed in the positive analysis fitting direction relative to DMSO as the negative control and baseline of activity. Using a type of binding reporter, loss-of-signal activity can be used to understand changes in the binding as they relate to the gene NR3C1. Furthermore, this assay endpoint can be referred to as a primary readout, because the performed assay has only produced 1 assay endpoint. To generalize the intended target to other relatable targets, this assay endpoint is annotated to the nuclear receptor intended target family, where the subfamily is steroidal.\nBinding assays used specific radioligands (tritiated, iodinated) with non-radioactive competitive displacement ligands in agonist or antagonist protocols (as indicated) and various reference compounds and inhibitors to titrate specific binding to receptors and transporters. Most enzyme assays (CYPs, kinases, phosphatases, proteases, HDACs) used recombinant protein and specific substrates (fluorescence mostly, some colorimetric and radioactive) and inhibitors, followed by a biochemical separation of substrate and product. All assays for the biochemical HTS were initially run in duplicate at a single concentration (10 uM for CYP450 assays and 25 uM for all others). […] Each assay was run with positive and negative controls, and concurrent controls on every plate. The follow-up (secondary) screen tested active chemical-pairs in concentration series, as well as a few additional assays not tested in the primary screen, some selected negative inactives, and several cases re-run in the concentration series for confirmatory purposes.", "values": [
      {"smiles": "CCCN(CCC)c1c([N+](=O)[O-])cc(S(N)(=O)=O)cc1[N+](=O)[O-]", "outcome": "inactive"},
      {"smiles": "COc1ccc(C(c2ccc(OC)cc2)C(Cl)(Cl)Cl)cc1", "outcome": "inactive"},
      {"smiles": "CCNc1nc(Cl)nc(NC(C)C)n1", "outcome": "inactive"},
      {"smiles": "CCCCC(CC)COC(=O)c1ccccc1C(=O)OCC(CC)CCCC", "note": "(configuration not stated)", "AC50": "8.8 µM (active)"},
      {"smiles": "CCOC(=O)CC(SP(=S)(OC)OC)C(=O)OCC", "note": "(configuration not stated)", "outcome": "inactive"},
      {"smiles": "C=CC1(C)OC(=O)N(c2cc(Cl)cc(Cl)c2)C1=O", "note": "(configuration not stated)", "outcome": "inactive", "AC50": "6.97 µM (active)"},
      {"smiles": "COC(=O)c1ccccc1C(=O)OC", "outcome": "inactive"},
      {"smiles": "CON(C)C(=O)Nc1ccc(Cl)c(Cl)c1", "AC50": "8.61 µM (active)"},
      {"smiles": "C#CCOS(=O)OC1CCCCC1Oc1ccc(C(C)(C)C)cc1", "note": "(configuration not stated)", "AC50": "16.5 µM (active)"},
      {"smiles": "Cc1ccc(-c2c(Cl)nc(C#N)n2S(=O)(=O)N(C)C)cc1", "outcome": "inactive"},
      {"smiles": "CC1COC(Cn2cncn2)(c2ccc(Oc3ccc(Cl)cc3)cc2Cl)O1", "note": "(configuration not stated)", "AC50": "1.89 µM (active)"},
      {"smiles": "CCCCOC(=O)c1ccccc1C(=O)OCCCC", "outcome": "inactive"},
      {"smiles": "CNC(=O)ON=CC(C)(C)SC", "outcome": "inactive"},
      {"smiles": "OC(c1ccc(Cl)cc1)(c1cncnc1)c1ccccc1Cl", "note": "(configuration not stated)", "AC50": "8.34 µM (active)"},
      {"smiles": "COC(=O)N(OC)c1ccccc1COc1ccn(-c2ccc(Cl)cc2)n1", "AC50": "2.01 µM (active)"},
      {"smiles": "COP(N)(=O)SC", "note": "(configuration not stated)", "outcome": "inactive"},
      {"smiles": "CO/C=C(/C(=O)OC)c1ccccc1Oc1cc(Oc2ccccc2C#N)ncn1", "outcome": "inactive"},
      {"smiles": "CNC(=S)S", "outcome": "inactive"},
      {"smiles": "CCNc1nc(Cl)nc(NCC)n1", "outcome": "inactive"},
      {"smiles": "C=CCC1=C(C)C(OC(=O)C2C(C=C(C)C)C2(C)C)CC1=O", "note": "(configuration not stated)", "outcome": "inactive"},
      {"smiles": "CCCC1COC(Cn2cncn2)(c2ccc(Cl)cc2Cl)O1", "note": "(configuration not stated)", "AC50": "10.5 µM (active)"}
    ]}
  ]
}
